# Experimental data published in PubChem BioAssay (NCI).
# Values joined by “and” are separate entries in the source; they are usually repeats but may differ in a detail not shown here. Equal entries are not always repeated. About 83,000 compounds went through this panel and 20% of them were active in at least one assay; those are over-represented in the sample as a whole.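 Percent growth is the endpoint: 0 to 100 indicates growth inhibition (40 means 60% inhibition), 0 means no net growth, and negative values indicate cell death.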 A number with no mark means an inactive call. Active and inactive are the calls of the source. Rule for the calls: active = growth percent below 10; inactive = the rest.
# System: MDA-MB-468 breast
# Test: NCI-60 one-dose screen, 48 h (100 = growth as untreated, 0 = no growth, -100 = all killed)
# Details: 10 µM unless noted
row,SMILES,growth
1,COc1ccc(/C=N/NC(=O)Cn2c(-c3ccc(S(C)(=O)=O)cc3)nc3ccccc32)cc1,98.3%
2,CC(C)=CCC[C@@H](C)[C@H]1CC[C@@]2(C)C3=C(CC[C@]12C)[C@@]1(C)CC[C@H](O)C(C)(C)[C@@H]1CC3,102%
3,COc1cc2oc(-c3cccc(C(=O)Nc4ccc(Cl)cc4)c3)cc(=O)c2c(O)c1OC,43.7%
4,Cc1ccc(NS(=O)(=O)c2ccc3c(c2)C2OCCC2C(c2ccc(C(=O)C(C)C)cc2)N3)cc1C (stereo not drawn),-4.81% (active)
5,C(=N\OCCc1ccccc1)/c1ccccn1,112% and 107%
6,Cc1c(F)cc(C(N)=O)cc1NCC(=O)Nc1ccc([N+](=O)[O-])cc1,92.4%
7,CCN1C(=O)N(CC)C2C1NN=c1s/c(=C\c3ccccc3)c(=O)n12 (stereo not drawn),22.5%
8,COc1ccc2c(c1)c(CC(=O)[Se]CCC#N)c(C)n2C(=O)c1ccc(Cl)cc1,-36% (active)
9,COC(=O)[C@]12CC[C@@H](C)[C@H](C)[C@@H]1C1=CC[C@@H]3[C@@]4(C)C(C=O)=C[C@@](C)(COC(C)=O)C4=CC[C@@]3(C)[C@]1(C)CC2,-3.02% (active)
10,COc1cc(OC)c2ccc(=O)oc2c1,103%
11,Oc1ccc(Cc2ccccc2Cl)c(O)c1,98.4%
12,COc1ccc2[nH]cc(C3(c4c[nH]c5ccc(OC)cc45)C(=O)Nc4ccc(Cl)cc43)c2c1,97.7%
13,Cc1cccc2c(N)c3ccccc3nc12,-60.5% (active)
